Assay [1] in a line: NCI Yeast Anticancer Drug Screen. Data for the rad50 strain (AID 155).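 Further: 0% = growth of vehicle-only cultures of the same strain.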 To be noted: S. cerevisiae rad50 strain growth inhibition; at 50.0 µM; stronger effect = higher value. A digest of the protocol: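 Yeast carrying a defined DNA repair defect were exposed to test compounds, and growth was compared with vehicle-treated controls to give percent inhibition.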
Assay [2] in a line: NCI Yeast Anticancer Drug Screen. Data for the mec2-1 strain (AID 157). The note with it: S. cerevisiae mec2-1 strain, at 50.0 µM, stronger effect = higher value. A digest of the protocol:
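Test agents were screened against the mec2-1 yeast strain, with defined DNA repair or cell cycle alteration. Growth was scored as inhibition against vehicle-only controls.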

Assay [3] in a line: NCI Yeast Anticancer Drug Screen. Data for the sgs1 mgt1 strain (AID 161).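 Further: 0% = growth of cultures given vehicle only.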 To be noted: S. cerevisiae sgs1 mgt1 strain, at 50.0 µM, stronger effect = higher value. Summed up:
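Mutant yeast exposed to compound; growth scored against vehicle-only wells.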

Assay [4] can be described thus: NCI Yeast Anticancer Drug Screen. Data for the cln2 rad14 strain (AID 165).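 Further: 0% = growth equal to vehicle treated cultures.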 To be noted: S. cerevisiae cln2 rad14 strain, at 50.0 µM, stronger effect = higher value. A digest of the protocol: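 Growth of compound-exposed yeast (cln2 rad14 genotype) measured and expressed as inhibition relative to vehicle.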
The nature of assay [5]: NCI Yeast Anticancer Drug Screen. Data for the bub3 strain (AID 167). The note with it: S. cerevisiae bub3 mutant strain, at 50.0 µM, stronger effect = higher value. A digest of the protocol:
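Compounds were applied to a genetically altered yeast strain carrying a cell-cycle control defect. Growth inhibition was scored against vehicle-treated controls.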

Assay [6] is described as follows: NCI Yeast Anticancer Drug Screen. Data for the mlh1 rad18 strain (AID 175). To be noted: S. cerevisiae mlh1 rad18 strain growth inhibition; at 50.0 µM; stronger effect = higher value. A digest of the protocol:
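In this whole-cell yeast screen, a strain with altered DNA damage repair is challenged with compound, and its growth is measured against matched vehicle-treated controls.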

Values joined by “and” are separate entries in the source; they are usually repeats but may differ in a detail not shown here. Equal values may be shown once. About 79,000 compounds went through this panel and 15% of them were active in at least one assay; those are over-represented in the sample as a whole. Some compounds were tested as several samples or in several runs, with calls that do not always agree. Active and inactive are the calls of the source. No stated cut-off is given here; in the data, active means growth inhibition above about 70%; inactive means the rest.

As for `O=C(O)CC(NC(=O)OCc1ccccc1)C(=O)O` (stereo unspecified), the growth inhibition in assay [1] is -30.5% (inactive) and -21.3% (inactive); in assay [2], -16.4% (inactive) and 9.65% (inactive); in assay [3] it was -6.2% (inactive) and 0.8% (inactive); in assay [4] it was 16.5% (inactive) and -33.6% (inactive); in assay [5], 1.55% (inactive) and 4.65% (inactive); in assay [6] it was -8.75% (inactive) and -16.1% (inactive).
`COc1ccc2c(c1)-c1nn(CCCN(C)C)c3ccc([N+](=O)[O-])c(c13)N2`: the growth inhibition in assay [1] was 76.2% (active) and 67.2% (inactive); in assay [2] it was 8% (inactive) and 12.3% (inactive); in assay [3], 23.9% (inactive) and -28.4% (inactive); in assay [4], 10.7% (inactive) and 20.6% (inactive); in assay [5] it was 27.8% (inactive) and -60.1% (inactive); in assay [6], 39.7% (inactive) and 28.5% (inactive).
For `CC(=O)OCC1OC(n2c(-c3ccccc3)cc(-c3ccccc3)c(C#N)c2=O)C(OC(C)=O)C(OC(C)=O)C1OC(C)=O` (stereo unspecified), the growth inhibition in assay [1] is -14.3% (inactive) and -1.45% (inactive); in assay [2], -3.7% (inactive) and 6.6% (inactive); in assay [3] it was 1.8% (inactive) and 3.45% (inactive); in assay [4], 23.6% (inactive) and 0.7% (inactive); in assay [5], 5.4% (inactive) and 3.9% (inactive); in assay [6], 16% (inactive) and -2.25% (inactive).
For `CC(=O)/C=C/C1=C(C)CCCC1(C)C`, the growth inhibition in assay [1] is -21.8% (inactive) and 11.2% (inactive); in assay [2] it was -8.35% (inactive) and -10.9% (inactive); in assay [3] it was -18.1% (inactive) and -19.4% (inactive); in assay [4], -14.7% (inactive) and 8.05% (inactive); in assay [5] it was -20.9% (inactive) and 0.5% (inactive); in assay [6] it was 11.8% (inactive) and -2.2% (inactive).
Regarding `CCOC(=O)C(OC1OC(C(=O)OC)C(OC(C)=O)C(OC(C)=O)C1OC(C)=O)c1ccccc1` (stereo unspecified), the growth inhibition in assay [1] was -10.2% (inactive) and -20.9% (inactive); in assay [2], -5.7% (inactive) and -8.3% (inactive); in assay [3], -13.2% (inactive) and -11.8% (inactive); in assay [4], 0.5% (inactive) and -29.8% (inactive); in assay [5] it was -6.85% (inactive) and -17.8% (inactive); in assay [6], -33.1% (inactive) and -35.5% (inactive).
Consider `O=C(O)c1cc2ccccc2c(=O)[nH]1`, for which the growth inhibition was -2.25% (inactive) and 29.4% (inactive) in assay [1]; 4.55% (inactive) and 10.8% (inactive) in assay [2]; -6.9% (inactive) and 21.9% (inactive) in assay [3]; 0.8% (inactive) and 12.2% (inactive) in assay [4]; 0.9% (inactive) and 4.45% (inactive) in assay [5]; 2.4% (inactive) and -6.55% (inactive) in assay [6].
Take `NCCC(=O)c1ccccc1`: the growth inhibition is -8.25% (inactive) and 0.05% (inactive) in assay [1]; -4.2% (inactive) and 6.2% (inactive) in assay [2]; -14.6% (inactive) and -1.4% (inactive) in assay [3]; -17.4% (inactive) and 7.65% (inactive) in assay [4]; -19.5% (inactive) and 7.95% (inactive) in assay [5]; -2.7% (inactive) and 25.3% (inactive) in assay [6].
`Cc1cc(=O)cc(C)o1`: the growth inhibition in assay [1] was -11.2% (inactive) and 18.4% (inactive); in assay [2] it was -12.8% (inactive) and 5.6% (inactive); in assay [3] it was -10.2% (inactive) and -20.6% (inactive); in assay [4] it was -2.45% (inactive) and -47.6% (inactive); in assay [5], 2.35% (inactive) and -5.85% (inactive); in assay [6], -8.55% (inactive) and 0.05% (inactive).
For `COC(=O)C(CC(C)C)NC(=O)CN1C(=O)c2ccccc2C1=O` (stereo unspecified), the growth inhibition in assay [1] was -12.9% (inactive) and 9.2% (inactive); in assay [2] it was -5.95% (inactive) and 10.9% (inactive); in assay [3], 6.75% (inactive) and 4.6% (inactive); in assay [4], 5.05% (inactive) and 6.3% (inactive); in assay [5], -10% (inactive) and 7.3% (inactive); in assay [6], -2.4% (inactive) and 1.45% (inactive).
`CC(=O)OCC1OC(n2c(C)c(C)cc(C#N)c2=S)C(OC(C)=O)C(OC(C)=O)C1OC(C)=O` (stereo unspecified): the growth inhibition in assay [1] was -18.1% (inactive) and 18.2% (inactive); in assay [2], -10.2% (inactive) and -13.2% (inactive); in assay [3], -4.8% (inactive) and -4.05% (inactive); in assay [4] it was -23.4% (inactive) and 18.9% (inactive); in assay [5], -2.2% (inactive) and 18.7% (inactive); in assay [6] it was 4.3% (inactive) and 14.9% (inactive).
For the compound `COC1OC(CO)C(O)C(O)C1N1C(=O)c2ccccc2C1=O` (stereo unspecified), the growth inhibition in assay [1] is 9.35% (inactive) and -4.5% (inactive); in assay [2], -4.15% (inactive) and 8.4% (inactive); in assay [3], 22.6% (inactive) and -3.85% (inactive); in assay [4], 7.95% (inactive) and -15.8% (inactive); in assay [5], 12.2% (inactive) and 4.45% (inactive); in assay [6], 19% (inactive) and -3.45% (inactive).
`OCC(O)C(O)C(O)c1cnn(-c2ccccc2)n1` (stereo unspecified): the growth inhibition in assay [1] was 8.95% (inactive) and 4.85% (inactive); in assay [2] it was -5.4% (inactive) and 1.9% (inactive); in assay [3], -4.6% (inactive) and -4.7% (inactive); in assay [4], 1.75% (inactive) and -3.7% (inactive); in assay [5], -2.85% (inactive) and -8.2% (inactive); in assay [6], 14.6% (inactive) and -0.05% (inactive).
In the case of `N#CC(Cc1ccccc1)c1ccccc1` (stereo unspecified), the growth inhibition in assay [1] is -65.7% (inactive) and 17.2% (inactive); in assay [2], -12.5% (inactive) and 11.1% (inactive); in assay [3], -18.1% (inactive) and 29.8% (inactive); in assay [4], -24.8% (inactive) and 1.75% (inactive); in assay [5], 0.45% (inactive) and -5% (inactive); in assay [6], 3.45% (inactive) and 6.45% (inactive).
`O=C(NNC(=S)NC1OC(CO)C(O)C(O)C1O)c1cccc(C(=O)NNC(=S)NC2OC(CO)C(O)C(O)C2O)n1` (stereo unspecified): the growth inhibition in assay [1] is 1.45% (inactive); in assay [2], 19.9% (inactive) and -22.6% (inactive); in assay [3], 31.4% (inactive) and 25.2% (inactive); in assay [4], 21.4% (inactive) and 7.8% (inactive); in assay [5], 17.1% (inactive) and 8.4% (inactive); in assay [6] it was 27.4% (inactive) and 14.9% (inactive).
Consider `CCC(=O)Oc1cc(C)ccc1C(C)(C)C`, for which the growth inhibition in assay [1] is 1.4% (inactive) and -18.1% (inactive); in assay [2], 0.8% (inactive) and -19.4% (inactive); in assay [3], 1.45% (inactive) and -12% (inactive); in assay [4], -3.7% (inactive) and -1.5% (inactive); in assay [5], -0.3% (inactive) and -13.2% (inactive); in assay [6], -3.6% (inactive) and -5.85% (inactive).
For `COC(=O)c1cccc2c[n+]3c(cc12)-c1[nH]c2cc(OC)ccc2c1CC3`, the growth inhibition in assay [1] is 4.55% (inactive) and 53% (inactive); in assay [2], -16.9% (inactive) and 8.8% (inactive); in assay [3], -0.05% (inactive) and 21.1% (inactive); in assay [4], -8.05% (inactive) and -7.6% (inactive); in assay [5], 4.6% (inactive) and 13.1% (inactive); in assay [6], 14.6% (inactive) and 13.7% (inactive).
On to `CC(C)CC(NC(=O)COc1ccc(Cl)cc1Cl)C(=O)O` (stereo unspecified), for which the growth inhibition in assay [1] is -16.8% (inactive) and -4.25% (inactive); in assay [2], -3.15% (inactive) and -14.4% (inactive); in assay [3] it was 7.55% (inactive) and -4.15% (inactive); in assay [4] it was -50.5% (inactive) and -21.7% (inactive); in assay [5] it was 4.5% (inactive) and 13.7% (inactive); in assay [6] it was -3.8% (inactive) and -11.1% (inactive).
For `CCC(N)C(=O)O` (stereo unspecified), the growth inhibition in assay [1] is -0.4% (inactive) and 5.25% (inactive); in assay [2], -31.6% (inactive) and 6.85% (inactive); in assay [3], 1.75% (inactive) and -11.3% (inactive); in assay [4], 8.55% (inactive) and 9.4% (inactive); in assay [5], -9.75% (inactive) and -14.9% (inactive); in assay [6], -10.8% (inactive) and -0.8% (inactive).
Consider `COc1nc2c(c(=O)n1C)NC(C(O)C(O)CO)C=N2` (stereo unspecified), for which the growth inhibition in assay [1] was -34.7% (inactive) and -26.7% (inactive); in assay [2], -20.6% (inactive) and -33.5% (inactive); in assay [3], -23.8% (inactive) and -25.8% (inactive); in assay [4] it was -5.05% (inactive) and 8.25% (inactive); in assay [5], -14.8% (inactive) and -15.7% (inactive); in assay [6], -23.4% (inactive) and -17.4% (inactive).
Regarding `CC12CCC(C(=O)OC1=O)C2(C)C` (stereo unspecified), the growth inhibition in assay [1] is 3.8% (inactive) and -0.45% (inactive); in assay [2], -8.2% (inactive) and 4.05% (inactive); in assay [3], -46.8% (inactive) and -13.5% (inactive); in assay [4] it was 28.1% (inactive) and -51% (inactive); in assay [5] it was -29.8% (inactive) and 0.35% (inactive); in assay [6], -55% (inactive) and -0.75% (inactive).
On to `O=c1c(O)c(-c2ccc(O)c(O)c2)oc2cc(O)ccc12`, for which the growth inhibition was -15.2% (inactive) and -57% (inactive) in assay [1]; -14.6% (inactive) and -40.4% (inactive) in assay [2]; -3.25% (inactive) and -24.9% (inactive) in assay [3]; 0.2% (inactive) and -25% (inactive) in assay [4]; -15.1% (inactive) and -48.1% (inactive) in assay [5]; -3.7% (inactive) and -37.3% (inactive) in assay [6].
